# Results published in publication PMC7862700, “An all-to-all approach to the identification of sequence-specific readers for epigenetic DNA modifications on cytosine”.
# Columns and labels:
# Test in all cases: DAPPL (digital affinity profiling via proximity ligation, sequencing); 10 mM Tris-HCl pH 7.5, 50 mM NaCl, 1 mM DTT, 4% glycerol, room temperature, 30 min; GST-TFs on glutathione beads, 16-mer random dsDNA library, 0.1% formaldehyde crosslink after washing; high values mean tight binding
# FLI1 = target: T1, FLI1 (Homo sapiens, UniProt Q01543 1-452); conditions: protein: recombinant; tags: N-terminal GST; dsDNA, one strand shown
# T1 sequence: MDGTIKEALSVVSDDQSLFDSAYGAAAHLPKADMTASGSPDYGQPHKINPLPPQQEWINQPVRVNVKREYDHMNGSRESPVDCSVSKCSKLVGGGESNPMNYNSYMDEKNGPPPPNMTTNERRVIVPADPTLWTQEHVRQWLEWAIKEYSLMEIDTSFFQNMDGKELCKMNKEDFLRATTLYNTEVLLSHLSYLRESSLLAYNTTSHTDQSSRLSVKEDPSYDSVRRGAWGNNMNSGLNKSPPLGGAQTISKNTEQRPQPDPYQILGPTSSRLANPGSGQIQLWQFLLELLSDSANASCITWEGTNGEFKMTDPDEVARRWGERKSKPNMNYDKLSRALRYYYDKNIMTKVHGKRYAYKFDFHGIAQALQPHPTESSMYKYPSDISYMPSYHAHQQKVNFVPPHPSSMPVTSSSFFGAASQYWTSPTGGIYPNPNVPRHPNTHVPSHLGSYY
# In short: (§1)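 Beads coated with glutathione captured GST-fused human transcription factors that had been expressed in yeast, and the factors were then given DNA barcodes and pooled with a tag-only sample. The pools were incubated with 200 nmole of a random double-stranded 16-mer DNA library in Tris/NaCl/DTT/glycerol buffer for 30 min at room temperature, washed, crosslinked with 0.1% formaldehyde and proximity-ligated with BsaI/T4 ligase at 37 °C for 1 h. PCR amplification and Illumina NextSeq500 sequencing came last. Binding signal is each hexamer's read frequency for a factor divided by its frequency for the tag-only sample.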
# ELK1 = target: T2, ELK1 (Homo sapiens, UniProt P19419 1-428); conditions: protein: recombinant; tags: N-terminal GST; dsDNA, one strand shown
# T2 sequence: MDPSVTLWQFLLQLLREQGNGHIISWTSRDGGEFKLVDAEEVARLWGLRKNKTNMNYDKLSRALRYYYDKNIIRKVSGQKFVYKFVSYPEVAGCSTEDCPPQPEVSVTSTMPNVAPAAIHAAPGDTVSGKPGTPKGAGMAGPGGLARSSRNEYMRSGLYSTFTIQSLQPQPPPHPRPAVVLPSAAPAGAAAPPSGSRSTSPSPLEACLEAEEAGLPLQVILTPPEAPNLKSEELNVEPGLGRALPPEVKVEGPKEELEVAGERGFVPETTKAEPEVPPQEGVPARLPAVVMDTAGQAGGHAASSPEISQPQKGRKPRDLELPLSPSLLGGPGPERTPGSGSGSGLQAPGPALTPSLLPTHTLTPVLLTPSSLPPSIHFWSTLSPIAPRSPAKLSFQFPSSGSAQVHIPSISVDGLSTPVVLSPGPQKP
# In short: as §1
# GABPA = target: T3, GABPA (Homo sapiens, UniProt Q06546 1-454); conditions: protein: recombinant; tags: N-terminal GST; dsDNA, one strand shown
# T3 sequence: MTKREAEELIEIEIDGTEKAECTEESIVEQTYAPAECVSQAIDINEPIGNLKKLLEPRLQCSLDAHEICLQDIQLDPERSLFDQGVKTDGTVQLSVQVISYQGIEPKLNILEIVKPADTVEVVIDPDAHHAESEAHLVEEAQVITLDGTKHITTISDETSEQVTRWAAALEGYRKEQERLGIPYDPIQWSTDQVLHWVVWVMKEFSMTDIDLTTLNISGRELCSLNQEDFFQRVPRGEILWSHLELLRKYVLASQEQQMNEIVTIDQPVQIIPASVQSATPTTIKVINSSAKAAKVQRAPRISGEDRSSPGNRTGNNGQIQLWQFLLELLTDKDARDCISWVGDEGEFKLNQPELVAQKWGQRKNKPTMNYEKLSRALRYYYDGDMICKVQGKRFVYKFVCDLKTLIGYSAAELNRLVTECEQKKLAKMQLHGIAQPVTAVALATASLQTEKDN
# In short: as §1
# ERG = target: T4, ERG (Homo sapiens, UniProt P11308 1-479); conditions: protein: recombinant; tags: N-terminal GST; dsDNA, one strand shown
# T4 sequence: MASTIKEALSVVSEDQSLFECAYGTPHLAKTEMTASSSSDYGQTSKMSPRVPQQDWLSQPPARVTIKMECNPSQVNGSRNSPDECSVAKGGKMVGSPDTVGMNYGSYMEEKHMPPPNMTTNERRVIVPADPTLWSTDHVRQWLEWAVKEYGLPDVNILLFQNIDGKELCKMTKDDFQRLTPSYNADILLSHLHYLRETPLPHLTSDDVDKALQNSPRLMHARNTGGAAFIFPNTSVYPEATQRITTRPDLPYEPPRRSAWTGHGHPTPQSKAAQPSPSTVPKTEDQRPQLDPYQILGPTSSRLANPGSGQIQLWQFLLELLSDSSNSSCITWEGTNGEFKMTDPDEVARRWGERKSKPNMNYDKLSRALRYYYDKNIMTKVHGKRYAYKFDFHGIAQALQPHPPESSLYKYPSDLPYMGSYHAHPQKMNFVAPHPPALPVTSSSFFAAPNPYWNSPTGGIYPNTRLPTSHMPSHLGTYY
# In short: as §1
# ELF1 = ELF1 (Homo sapiens, UniProt P32519 1-619); conditions: protein: recombinant; tags: N-terminal GST; dsDNA, one strand shown
# Sequence of ELF1 (P32519 whole entry): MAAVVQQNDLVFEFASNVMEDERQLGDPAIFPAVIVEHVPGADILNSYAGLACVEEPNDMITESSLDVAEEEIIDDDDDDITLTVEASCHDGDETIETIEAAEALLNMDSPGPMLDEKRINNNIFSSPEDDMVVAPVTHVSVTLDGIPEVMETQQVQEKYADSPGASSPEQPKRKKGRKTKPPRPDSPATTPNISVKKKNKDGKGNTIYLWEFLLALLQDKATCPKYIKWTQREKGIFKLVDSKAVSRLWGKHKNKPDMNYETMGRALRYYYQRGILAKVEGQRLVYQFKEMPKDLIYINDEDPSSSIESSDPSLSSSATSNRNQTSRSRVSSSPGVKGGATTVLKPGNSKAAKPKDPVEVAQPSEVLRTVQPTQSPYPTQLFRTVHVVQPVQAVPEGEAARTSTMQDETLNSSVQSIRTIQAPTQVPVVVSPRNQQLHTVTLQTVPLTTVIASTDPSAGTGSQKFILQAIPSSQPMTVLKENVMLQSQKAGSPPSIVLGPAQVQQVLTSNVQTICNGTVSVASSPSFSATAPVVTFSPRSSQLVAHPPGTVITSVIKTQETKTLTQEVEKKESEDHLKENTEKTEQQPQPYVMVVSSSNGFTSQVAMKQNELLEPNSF
# In short: as §1
# EHF = target: T5, EHF (Homo sapiens, UniProt Q9NZC4 1-300); conditions: protein: recombinant; tags: N-terminal GST; dsDNA, one strand shown
# T5 sequence: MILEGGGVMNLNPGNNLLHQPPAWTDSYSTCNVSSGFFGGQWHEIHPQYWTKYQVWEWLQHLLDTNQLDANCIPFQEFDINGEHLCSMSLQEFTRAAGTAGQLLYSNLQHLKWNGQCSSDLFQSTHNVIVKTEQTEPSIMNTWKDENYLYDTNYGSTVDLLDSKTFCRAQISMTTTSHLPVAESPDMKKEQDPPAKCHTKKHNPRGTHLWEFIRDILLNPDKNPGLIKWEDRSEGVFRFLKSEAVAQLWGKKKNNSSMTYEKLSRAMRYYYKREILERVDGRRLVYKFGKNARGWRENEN
# In short: as §1
# SPI1 = SPI1 (Homo sapiens, UniProt P17947 1-270); conditions: protein: recombinant; tags: N-terminal GST; dsDNA, one strand shown
# In short: as §1
# SPIB = SPIB (Homo sapiens, UniProt Q01892 1-262); conditions: protein: recombinant; tags: N-terminal GST; dsDNA, one strand shown
# Sequence of SPIB (Q01892 whole entry): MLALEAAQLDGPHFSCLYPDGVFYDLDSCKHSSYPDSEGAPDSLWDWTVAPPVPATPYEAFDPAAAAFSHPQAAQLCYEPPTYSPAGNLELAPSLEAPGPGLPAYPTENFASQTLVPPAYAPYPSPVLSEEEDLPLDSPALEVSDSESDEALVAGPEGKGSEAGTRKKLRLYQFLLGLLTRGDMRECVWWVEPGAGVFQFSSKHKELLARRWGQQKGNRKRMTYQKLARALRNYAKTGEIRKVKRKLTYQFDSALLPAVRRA
# In short: as §1
# ELK3 = target: T6, ELK3 (Homo sapiens, UniProt P41970 1-407); conditions: protein: recombinant; tags: N-terminal GST; dsDNA, one strand shown
# T6 sequence: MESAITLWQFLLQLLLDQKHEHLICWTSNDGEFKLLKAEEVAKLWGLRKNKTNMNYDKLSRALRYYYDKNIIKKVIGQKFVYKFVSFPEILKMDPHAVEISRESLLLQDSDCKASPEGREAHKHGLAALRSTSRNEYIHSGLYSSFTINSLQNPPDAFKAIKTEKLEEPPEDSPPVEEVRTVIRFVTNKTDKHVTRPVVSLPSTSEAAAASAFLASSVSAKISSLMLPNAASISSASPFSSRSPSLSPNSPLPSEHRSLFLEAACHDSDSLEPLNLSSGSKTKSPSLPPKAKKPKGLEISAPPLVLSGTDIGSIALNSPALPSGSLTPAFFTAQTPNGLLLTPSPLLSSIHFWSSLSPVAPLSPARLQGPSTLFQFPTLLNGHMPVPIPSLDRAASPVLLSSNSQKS
# In short: as §1
# FEV = target: T7, FEV (Homo sapiens, UniProt Q99581 1-238); conditions: protein: recombinant; tags: N-terminal GST; dsDNA, one strand shown
# T7 sequence: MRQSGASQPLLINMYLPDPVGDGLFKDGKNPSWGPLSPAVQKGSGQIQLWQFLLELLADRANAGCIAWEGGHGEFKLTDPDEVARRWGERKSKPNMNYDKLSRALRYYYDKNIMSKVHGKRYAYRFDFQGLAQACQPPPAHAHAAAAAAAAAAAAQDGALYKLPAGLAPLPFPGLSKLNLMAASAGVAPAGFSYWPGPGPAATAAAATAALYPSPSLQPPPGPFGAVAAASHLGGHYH
# In short: as §1
# ETV5 = ETV5 (Homo sapiens, UniProt P41161 1-510); conditions: protein: recombinant; tags: N-terminal GST; dsDNA, one strand shown
# Sequence of ETV5 (P41161 whole entry): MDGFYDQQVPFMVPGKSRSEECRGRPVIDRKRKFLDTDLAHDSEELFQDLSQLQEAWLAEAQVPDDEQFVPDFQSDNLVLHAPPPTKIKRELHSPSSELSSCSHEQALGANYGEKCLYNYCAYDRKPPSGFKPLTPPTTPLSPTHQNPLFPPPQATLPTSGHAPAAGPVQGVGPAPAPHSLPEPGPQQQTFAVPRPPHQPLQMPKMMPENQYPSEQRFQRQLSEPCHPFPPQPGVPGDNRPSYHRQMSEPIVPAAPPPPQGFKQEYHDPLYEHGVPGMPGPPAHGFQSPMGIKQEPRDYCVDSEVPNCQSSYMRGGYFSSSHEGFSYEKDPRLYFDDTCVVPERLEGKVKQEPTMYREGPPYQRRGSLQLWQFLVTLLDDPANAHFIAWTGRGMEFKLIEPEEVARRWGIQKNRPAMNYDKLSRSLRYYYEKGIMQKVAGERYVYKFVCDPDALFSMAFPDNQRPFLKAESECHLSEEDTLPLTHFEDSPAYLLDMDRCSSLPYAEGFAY
# In short: as §1
# HSF1 = HSF1 (Homo sapiens, UniProt Q00613 1-529); conditions: protein: recombinant; tags: N-terminal GST; chain copies: 3; dsDNA, one strand shown
# Sequence of HSF1 (Q00613 whole entry): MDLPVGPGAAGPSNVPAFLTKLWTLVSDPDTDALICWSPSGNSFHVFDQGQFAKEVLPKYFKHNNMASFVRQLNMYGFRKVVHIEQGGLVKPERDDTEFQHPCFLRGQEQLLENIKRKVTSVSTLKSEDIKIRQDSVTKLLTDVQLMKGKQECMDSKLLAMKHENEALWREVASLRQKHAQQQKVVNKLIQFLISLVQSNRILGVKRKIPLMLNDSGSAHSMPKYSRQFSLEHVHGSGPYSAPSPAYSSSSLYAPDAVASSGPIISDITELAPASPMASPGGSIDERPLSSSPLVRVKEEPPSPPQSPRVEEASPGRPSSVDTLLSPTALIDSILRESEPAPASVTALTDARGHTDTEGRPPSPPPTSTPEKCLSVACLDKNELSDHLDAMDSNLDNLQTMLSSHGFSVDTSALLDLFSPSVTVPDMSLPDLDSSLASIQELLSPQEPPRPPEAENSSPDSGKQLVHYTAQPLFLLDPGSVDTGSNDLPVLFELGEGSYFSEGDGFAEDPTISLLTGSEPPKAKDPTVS
# In short: as §1
# SPIC = target: T8, SPIC (Homo sapiens, UniProt Q8N5J4 1-248); conditions: protein: recombinant; tags: N-terminal GST; dsDNA, one strand shown
# T8 sequence: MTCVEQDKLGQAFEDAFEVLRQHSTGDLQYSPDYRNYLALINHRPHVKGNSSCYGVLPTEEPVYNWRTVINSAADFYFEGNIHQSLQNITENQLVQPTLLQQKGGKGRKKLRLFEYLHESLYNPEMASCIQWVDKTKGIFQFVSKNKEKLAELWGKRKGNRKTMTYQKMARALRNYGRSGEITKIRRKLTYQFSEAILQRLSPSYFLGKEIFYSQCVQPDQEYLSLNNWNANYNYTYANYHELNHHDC
# In short: as §1
# ELF4 = ELF4 (Homo sapiens, UniProt Q99607 1-663); conditions: protein: recombinant; tags: N-terminal GST; dsDNA, one strand shown
# Sequence of ELF4 (Q99607 whole entry): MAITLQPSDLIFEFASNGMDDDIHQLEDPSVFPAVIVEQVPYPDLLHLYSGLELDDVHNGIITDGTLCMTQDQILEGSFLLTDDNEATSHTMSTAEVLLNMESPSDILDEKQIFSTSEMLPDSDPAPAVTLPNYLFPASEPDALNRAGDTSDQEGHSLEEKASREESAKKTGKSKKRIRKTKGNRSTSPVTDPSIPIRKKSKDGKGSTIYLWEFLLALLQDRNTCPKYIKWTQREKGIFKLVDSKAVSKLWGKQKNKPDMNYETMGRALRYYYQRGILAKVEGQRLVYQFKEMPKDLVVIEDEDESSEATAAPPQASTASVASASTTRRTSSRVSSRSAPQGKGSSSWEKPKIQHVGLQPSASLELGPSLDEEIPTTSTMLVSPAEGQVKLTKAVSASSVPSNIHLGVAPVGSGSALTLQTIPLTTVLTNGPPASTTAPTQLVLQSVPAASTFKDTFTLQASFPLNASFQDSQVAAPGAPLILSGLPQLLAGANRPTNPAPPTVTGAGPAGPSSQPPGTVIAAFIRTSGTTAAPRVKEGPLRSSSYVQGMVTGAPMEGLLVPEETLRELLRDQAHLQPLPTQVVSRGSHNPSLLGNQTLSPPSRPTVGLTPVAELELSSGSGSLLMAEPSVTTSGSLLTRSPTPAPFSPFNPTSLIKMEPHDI
# In short: as §1
# ELK4 = target: T9, ELK4 (Homo sapiens, UniProt P28324-2 1-405); conditions: protein: recombinant; tags: N-terminal GST; dsDNA, one strand shown
# T9 sequence: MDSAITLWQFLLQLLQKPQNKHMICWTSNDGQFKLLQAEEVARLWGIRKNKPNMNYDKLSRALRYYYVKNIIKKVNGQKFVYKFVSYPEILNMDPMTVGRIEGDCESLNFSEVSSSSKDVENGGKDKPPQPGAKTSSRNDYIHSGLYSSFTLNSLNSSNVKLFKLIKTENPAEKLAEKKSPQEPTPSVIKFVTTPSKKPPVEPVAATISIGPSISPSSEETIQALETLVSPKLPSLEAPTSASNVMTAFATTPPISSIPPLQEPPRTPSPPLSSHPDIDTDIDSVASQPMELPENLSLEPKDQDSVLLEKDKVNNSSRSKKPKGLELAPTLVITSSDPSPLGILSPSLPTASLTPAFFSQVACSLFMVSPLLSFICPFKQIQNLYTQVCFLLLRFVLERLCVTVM
# In short: as §1
# ETV2 = target: T10, ETV2 (Homo sapiens, UniProt O00321 1-342); conditions: protein: recombinant; tags: N-terminal GST; dsDNA, one strand shown
# T10 sequence: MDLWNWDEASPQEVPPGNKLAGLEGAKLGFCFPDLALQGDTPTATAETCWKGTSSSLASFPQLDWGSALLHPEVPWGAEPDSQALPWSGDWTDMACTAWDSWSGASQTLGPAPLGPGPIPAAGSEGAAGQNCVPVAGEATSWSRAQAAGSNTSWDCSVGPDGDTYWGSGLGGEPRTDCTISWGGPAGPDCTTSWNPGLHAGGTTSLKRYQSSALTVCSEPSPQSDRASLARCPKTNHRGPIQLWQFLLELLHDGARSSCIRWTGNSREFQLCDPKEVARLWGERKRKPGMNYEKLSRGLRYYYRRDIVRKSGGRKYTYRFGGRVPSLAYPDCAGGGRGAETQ
# In short: as §1
# ELF3 = target: T11, ELF3 (Homo sapiens, UniProt P78545 1-371); conditions: protein: recombinant; tags: N-terminal GST; dsDNA, one strand shown
# T11 sequence: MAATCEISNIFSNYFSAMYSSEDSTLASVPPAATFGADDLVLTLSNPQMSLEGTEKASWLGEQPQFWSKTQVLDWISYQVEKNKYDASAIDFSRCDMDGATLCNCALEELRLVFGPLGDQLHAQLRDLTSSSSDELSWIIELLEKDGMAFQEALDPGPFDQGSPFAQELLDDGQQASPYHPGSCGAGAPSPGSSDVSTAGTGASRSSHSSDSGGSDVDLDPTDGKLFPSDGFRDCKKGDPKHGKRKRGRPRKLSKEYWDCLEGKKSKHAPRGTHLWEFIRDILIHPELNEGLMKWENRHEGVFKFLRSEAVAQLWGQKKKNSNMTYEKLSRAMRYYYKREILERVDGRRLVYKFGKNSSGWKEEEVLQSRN
# In short: as §1
# CRX = CRX (Homo sapiens, UniProt O43186 1-299); conditions: protein: recombinant; tags: N-terminal GST; dsDNA, one strand shown
# Sequence of CRX (O43186 whole entry): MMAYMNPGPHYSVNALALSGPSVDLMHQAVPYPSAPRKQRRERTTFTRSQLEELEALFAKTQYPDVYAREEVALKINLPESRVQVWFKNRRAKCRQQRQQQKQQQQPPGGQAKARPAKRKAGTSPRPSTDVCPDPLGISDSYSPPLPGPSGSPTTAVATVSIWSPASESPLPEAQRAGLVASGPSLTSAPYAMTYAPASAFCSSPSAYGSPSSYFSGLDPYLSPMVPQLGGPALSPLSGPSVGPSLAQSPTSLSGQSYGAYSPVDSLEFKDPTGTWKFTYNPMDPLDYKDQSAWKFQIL
# In short: as §1
# ETV1 = ETV1 (Homo sapiens, UniProt P50549 1-477); conditions: protein: recombinant; tags: N-terminal GST; dsDNA, one strand shown
# Sequence of ETV1 (P50549 whole entry): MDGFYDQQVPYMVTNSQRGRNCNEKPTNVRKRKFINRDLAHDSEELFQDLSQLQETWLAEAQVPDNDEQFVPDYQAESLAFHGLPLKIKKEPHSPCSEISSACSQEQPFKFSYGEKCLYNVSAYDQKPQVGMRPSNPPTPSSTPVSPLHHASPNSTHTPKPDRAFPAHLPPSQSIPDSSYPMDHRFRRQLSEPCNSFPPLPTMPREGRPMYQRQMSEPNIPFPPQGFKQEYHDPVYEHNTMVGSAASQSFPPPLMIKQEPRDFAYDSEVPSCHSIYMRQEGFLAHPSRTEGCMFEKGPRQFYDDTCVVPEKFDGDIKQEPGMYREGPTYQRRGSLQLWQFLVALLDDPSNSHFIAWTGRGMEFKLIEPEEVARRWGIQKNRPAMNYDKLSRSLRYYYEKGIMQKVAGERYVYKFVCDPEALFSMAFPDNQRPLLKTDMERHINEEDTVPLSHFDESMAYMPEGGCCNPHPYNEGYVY
# In short: as §1
sequence,measurement,setting,value
GCGATG,binding signal,FLI1,"1.2 fold enrichment (6-mer frequency, TF over GST control)"
same,binding signal,ELK1,"1.48 fold enrichment (6-mer frequency, TF over GST control)"
same,binding signal,GABPA,"1.37 fold enrichment (6-mer frequency, TF over GST control)"
same,binding signal,ERG,"1.23 fold enrichment (6-mer frequency, TF over GST control)"
same,binding signal,ELF1,"1.31 fold enrichment (6-mer frequency, TF over GST control)"
same,binding signal,EHF,"1.25 fold enrichment (6-mer frequency, TF over GST control)"
same,binding signal,SPI1,"1.34 fold enrichment (6-mer frequency, TF over GST control)"
same,binding signal,SPIB,"1.29 fold enrichment (6-mer frequency, TF over GST control)"
same,binding signal,ELK3,"1.31 fold enrichment (6-mer frequency, TF over GST control)"
same,binding signal,FEV,"1.22 fold enrichment (6-mer frequency, TF over GST control)"
same,binding signal,ETV5,"1.25 fold enrichment (6-mer frequency, TF over GST control)"
same,binding signal,HSF1,"1.08 fold enrichment (6-mer frequency, TF over GST control)"
same,binding signal,SPIC,"1.07 fold enrichment (6-mer frequency, TF over GST control)"
same,binding signal,ELF4,"1.21 fold enrichment (6-mer frequency, TF over GST control)"
same,binding signal,ELK4,"1.2 fold enrichment (6-mer frequency, TF over GST control)"
same,binding signal,ETV2,"1.25 fold enrichment (6-mer frequency, TF over GST control)"
same,binding signal,ELF3,"1.26 fold enrichment (6-mer frequency, TF over GST control)"
same,binding signal,CRX,"1.03 fold enrichment (6-mer frequency, TF over GST control)"
same,binding signal,ETV1,"1.15 fold enrichment (6-mer frequency, TF over GST control)"
